# Measured values published in PubChem BioAssay (EPA / NIEHS).
# Inconclusive results are not listed. Active and inactive are the calls of the source. Rule for the calls, unless noted: active = hit-call score of the fitted dose curve at least 0.9, where 1 is the maximum; inactive = score below 0.9.
# Experiments:
# [1] = read-out: Intercellular Adhesion Molecule 1 (ICAM1), ICAM1 (gene 3383); experiment: BSK_3C_ICAM1: BioMAP Diversity Plus: 3C Assay for Intercellular Adhesion Molecule 1 (ICAM1) Biomarker Activity (AID 2283003); conditions: primary human endothelial cells (HUVEC); actives raise or lower the signal
# Summary of the method: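 ELISA read-out of ICAM-1; HUVEC (primary human), 3C system, 24 h post-dosing; bidirectional fit vs DMSO baseline.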
# [2] = BSK_3C_Proliferation: Cell Proliferation Assessment in the BioMAP Diversity Plus: 3C Assay (AID 2283006); conditions: primary human endothelial cells (HUVEC);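 for AC50: potency may reflect either rise or fall in cell number versus DMSO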
# Summary of the method: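 HUVEC, sub-confluent; 48 h chemical exposure; 10% TCA fix, 0.1% SRB stain, A560 total protein. Gain or loss of signal fitted both directions vs DMSO control.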
# [3] = molecular target: Peroxisome proliferator-activated receptor gamma (Homo sapiens) (UniProt P37231); experiment: ATG_PPARg_TRANS: Attagene TRANS-FACTORIAL HepG2 Assay for human Peroxisome Proliferator-activated Receptor-gamma (PPARg) (AID 2283007; active = hit-call score of the fitted dose curve at least 0.9, where 1 is the maximum)
# Chain of Peroxisome proliferator-activated receptor gamma (Homo sapiens) (P37231 whole entry, looked up, the tested form may be a part): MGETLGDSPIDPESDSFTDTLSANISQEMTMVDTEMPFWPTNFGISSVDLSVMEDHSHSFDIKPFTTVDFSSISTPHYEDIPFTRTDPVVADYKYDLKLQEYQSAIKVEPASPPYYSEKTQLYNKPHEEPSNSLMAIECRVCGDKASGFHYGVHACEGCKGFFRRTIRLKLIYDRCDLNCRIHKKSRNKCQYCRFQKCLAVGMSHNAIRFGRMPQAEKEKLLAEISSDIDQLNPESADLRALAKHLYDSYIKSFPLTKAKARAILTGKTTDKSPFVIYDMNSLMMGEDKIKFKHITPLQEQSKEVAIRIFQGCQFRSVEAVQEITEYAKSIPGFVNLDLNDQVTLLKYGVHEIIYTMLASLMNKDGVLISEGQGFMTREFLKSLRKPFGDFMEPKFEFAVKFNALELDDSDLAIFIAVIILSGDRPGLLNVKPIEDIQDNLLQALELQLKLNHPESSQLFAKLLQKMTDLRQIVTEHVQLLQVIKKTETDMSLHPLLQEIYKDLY
# Summary of the method: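 After 24 h of chemical exposure, transfected HepG2 cells carrying PPARγ-Gal4 chimera reporter constructs are lysed for RNA. Reporter transcripts are measured by RT-PCR and capillary electrophoresis with fluorescent labelling, and gain of signal is fitted versus DMSO.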
# [4] = molecular target: Nuclear receptor subfamily 1 group I member 2 (Homo sapiens) (UniProt O75469); experiment: ATG_PXR_TRANS: Attagene TRANS-FACTORIAL HepG2 Assay for human Pregnane X Receptor (PXR) (AID 2283008; active = hit-call score of the fitted dose curve at least 0.9, where 1 is the maximum)
# Summary of the method: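 Multiplexed TRANS reporter panel in HepG2; this component tracks PXR-Gal4-driven reporter mRNA after 24 h dosing, measured by RT-PCR with capillary electrophoresis fluorescence, fitted against DMSO.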
# [5] = molecular target: human Retinoic Acid Receptor gamma (RARg), RARG (gene 5916) (UniProt P13631); experiment: ATG_RARg_TRANS: Attagene TRANS-FACTORIAL HepG2 Assay for human Retinoic Acid Receptor gamma (RARg) (AID 2283009; active = hit-call score of the fitted dose curve at least 0.9, where 1 is the maximum)
# Chain of human Retinoic Acid Receptor gamma (RARg), RARG (gene 5916) (P13631 whole entry, looked up, the tested form may be a part): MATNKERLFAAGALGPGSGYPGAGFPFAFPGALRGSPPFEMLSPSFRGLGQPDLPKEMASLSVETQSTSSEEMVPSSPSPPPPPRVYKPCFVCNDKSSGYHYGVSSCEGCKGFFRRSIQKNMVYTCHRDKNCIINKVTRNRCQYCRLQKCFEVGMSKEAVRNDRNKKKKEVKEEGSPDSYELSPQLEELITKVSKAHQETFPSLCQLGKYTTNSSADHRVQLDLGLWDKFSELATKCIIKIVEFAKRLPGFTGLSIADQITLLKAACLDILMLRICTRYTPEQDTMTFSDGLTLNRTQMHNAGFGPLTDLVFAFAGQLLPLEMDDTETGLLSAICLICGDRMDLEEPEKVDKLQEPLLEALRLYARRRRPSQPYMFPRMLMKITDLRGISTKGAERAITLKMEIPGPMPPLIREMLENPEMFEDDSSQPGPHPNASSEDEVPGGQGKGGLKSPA
# Summary of the method: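 Readout: reporter transcript levels via RT-PCR, 6-FAM primer-extension labelling, HpaI digestion and capillary electrophoresis. Cells: HepG2 carrying transfected RARg-GAL4 chimera plus UAS reporter set. Dosing 24 h; DMSO negative control.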
# [6] = molecular target: human RAR-related Orphan Receptor beta (RORb), RORB (gene 6096) (UniProt Q92753); experiment: ATG_RORb_TRANS: Attagene TRANS-FACTORIAL HepG2 Assay for human RAR-related Orphan Receptor beta (RORb) (AID 2283010; active = hit-call score of the fitted dose curve at least 0.9, where 1 is the maximum)
# Summary of the method: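 HepG2, transient MRTU transfection (GAL4-UAS reporters, exogenous NR-Gal4 chimeras); 24 h compound exposure; total RNA → RT-PCR → 6-FAM primer extension → HpaI digest → CE fluorescence. Positive direction vs DMSO baseline.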
# [7] = molecular target: human RAR-related Orphan Receptor gamma (RORg), RORC (gene 6097) (UniProt P51449); experiment: ATG_RORg_TRANS: Attagene TRANS-FACTORIAL HepG2 Assay for human RAR-related Orphan Receptor gamma (RORg) (AID 2283011; active = hit-call score of the fitted dose curve at least 0.9, where 1 is the maximum)
# Chain of human RAR-related Orphan Receptor gamma (RORg), RORC (gene 6097) (P51449 whole entry, looked up, the tested form may be a part): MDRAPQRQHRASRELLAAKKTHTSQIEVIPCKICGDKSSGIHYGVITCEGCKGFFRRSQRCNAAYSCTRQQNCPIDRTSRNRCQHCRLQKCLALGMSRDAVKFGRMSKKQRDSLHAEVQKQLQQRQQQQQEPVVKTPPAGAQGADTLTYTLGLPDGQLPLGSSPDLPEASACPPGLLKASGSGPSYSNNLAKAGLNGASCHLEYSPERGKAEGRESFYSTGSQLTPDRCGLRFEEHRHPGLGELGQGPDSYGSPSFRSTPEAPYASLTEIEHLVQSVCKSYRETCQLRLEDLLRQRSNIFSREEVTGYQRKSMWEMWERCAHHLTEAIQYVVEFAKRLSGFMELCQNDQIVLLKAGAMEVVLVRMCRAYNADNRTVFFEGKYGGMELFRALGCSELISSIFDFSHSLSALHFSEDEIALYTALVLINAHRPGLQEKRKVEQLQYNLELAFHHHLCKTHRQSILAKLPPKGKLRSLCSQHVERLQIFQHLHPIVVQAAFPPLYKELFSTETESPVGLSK
# Summary of the method: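 Transient MRTU transfection of HepG2 (TRANS format, exogenous NR-Gal4 chimera). 24 h dosing. Total RNA → oligo(dT) RT → PCR → 6-FAM labelling → HpaI cut → CE. Gain vs DMSO.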
# [8] = molecular target: human Retinoid X Receptor beta (RXRb), RXRB (gene 6257) (UniProt P28702); experiment: ATG_RXRb_TRANS: Attagene TRANS-FACTORIAL HepG2 Assay for human Retinoid X Receptor beta (RXRb) (AID 2283013; active = hit-call score of the fitted dose curve at least 0.9, where 1 is the maximum)
# Chain of human Retinoid X Receptor beta (RXRb), RXRB (gene 6257) (P28702 whole entry, looked up, the tested form may be a part): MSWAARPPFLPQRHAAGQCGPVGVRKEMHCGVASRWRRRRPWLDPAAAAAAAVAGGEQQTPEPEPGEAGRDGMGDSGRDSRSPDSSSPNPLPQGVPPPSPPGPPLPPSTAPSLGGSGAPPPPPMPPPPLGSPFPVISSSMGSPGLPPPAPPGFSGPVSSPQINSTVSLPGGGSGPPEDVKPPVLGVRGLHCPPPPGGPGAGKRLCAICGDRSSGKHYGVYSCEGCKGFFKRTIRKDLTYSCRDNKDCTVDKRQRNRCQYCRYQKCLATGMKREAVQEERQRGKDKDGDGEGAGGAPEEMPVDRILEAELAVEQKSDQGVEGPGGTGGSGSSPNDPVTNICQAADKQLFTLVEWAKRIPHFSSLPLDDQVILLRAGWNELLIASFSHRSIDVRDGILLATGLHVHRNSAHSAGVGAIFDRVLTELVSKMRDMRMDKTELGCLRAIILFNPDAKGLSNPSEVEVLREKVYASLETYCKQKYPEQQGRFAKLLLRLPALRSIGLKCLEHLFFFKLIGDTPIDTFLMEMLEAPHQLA
# Summary of the method: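 Read-out: reporter mRNA induction via RT-PCR plus capillary electrophoresis fluorescence, analysed as signal increase relative to DMSO. Cells were human HepG2, transiently transfected with GAL4-UAS reporter constructs and chimeric receptor-Gal4 fusions, dosed for 24 h.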
# [9] = molecular target: human Thyroid Receptor alpha (THRa1), THRA (gene 7067) (UniProt P10827); experiment: ATG_THRa1_TRANS: Attagene TRANS-FACTORIAL HepG2 Assay for human Thyroid Receptor alpha (THRa1) (AID 2283014; active = hit-call score of the fitted dose curve at least 0.9, where 1 is the maximum)
# Chain of human Thyroid Receptor alpha (THRa1), THRA (gene 7067) (P10827 whole entry, looked up, the tested form may be a part): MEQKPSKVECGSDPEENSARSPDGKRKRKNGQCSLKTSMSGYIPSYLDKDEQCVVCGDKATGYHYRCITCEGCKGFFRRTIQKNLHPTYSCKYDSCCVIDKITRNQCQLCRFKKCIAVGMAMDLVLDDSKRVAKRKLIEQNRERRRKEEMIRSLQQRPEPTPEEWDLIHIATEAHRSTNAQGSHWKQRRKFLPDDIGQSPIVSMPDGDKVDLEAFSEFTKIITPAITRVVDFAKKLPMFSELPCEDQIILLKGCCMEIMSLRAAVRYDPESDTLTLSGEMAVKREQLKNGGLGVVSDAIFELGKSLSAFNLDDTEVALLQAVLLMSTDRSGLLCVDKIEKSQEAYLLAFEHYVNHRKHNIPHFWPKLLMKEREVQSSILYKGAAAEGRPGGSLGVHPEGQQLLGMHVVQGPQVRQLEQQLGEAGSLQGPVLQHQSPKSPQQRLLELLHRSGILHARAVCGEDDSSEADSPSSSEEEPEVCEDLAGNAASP
# Summary of the method: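 Transient HepG2 transfection, NR-Gal4 chimera driving GAL4-UAS reporters; 24 h compound exposure; total RNA, oligo(dT) RT, PCR, fluorescent primer extension, capillary electrophoresis. Upward direction vs DMSO control.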
# [10] = read-out: E-selectin (Homo sapiens) (UniProt P16581); experiment: BSK_3C_Eselectin: BioMAP Diversity Plus: 3C Assay for Eselectin Biomarker Activity (AID 2283015); conditions: primary human endothelial cells (HUVEC); actives raise or lower the signal;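 for outcome: cell surface E-selectin protein quantified by ELISA 24 h after dosing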
# Summary of the method: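 HUVEC, 3C stimulation; compound exposure 24 h; E-selectin by ELISA; gain- or loss-of-signal fitted bidirectionally vs DMSO baseline.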
# [11] = read-out: Interleukin-1 alpha (IL1a), IL1A (gene 3552); experiment: BSK_BE3C_IL1a: BioMAP Diversity Plus: BE3C Assay for Interleukin-1 alpha (IL1a) Biomarker Activity (AID 2283016); conditions: primary human bronchial epithelial cells; actives raise or lower the signal
# Summary of the method: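 ELISA read-out of IL-1a from human lung bronchial epithelial primary cells, 24 h post-dose. Gain or loss of signal fitted relative to DMSO negative control.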
# [12] = read-out: Monocyte Chemoattractant Protein-1 (MCP1), CCL2 (gene 6347); experiment: BSK_3C_MCP1: BioMAP Diversity Plus: 3C Assay for Monocyte Chemoattractant Protein-1 (MCP1) Biomarker Activity (AID 2283017); conditions: primary human endothelial cells (HUVEC); actives raise or lower the signal
# Summary of the method: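 HUVEC, 3C system; 24 h chemical exposure; MCP-1 by ELISA; bidirectional curve fit vs DMSO baseline.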
# [13] = read-out: Monocyte Chemoattractant Protein-1 (MCP1), CCL2 (gene 6347); experiment: BSK_4H_MCP1: BioMAP Diversity Plus: 4H Assay for Monocyte Chemoattractant Protein-1 (MCP1) Biomarker Activity (AID 2283018); conditions: primary human endothelial cells (HUVEC); actives raise or lower the signal
# Summary of the method: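 HUVEC primary cells, 24 h post-dose, MCP-1 by ELISA. Gain or loss of signal fitted bidirectionally vs DMSO baseline. Cytotoxicity: SRB stain (0.1% after 10% TCA fixation), read 560 nm, parallel cultures.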
# [14] = read-out: Human Leukocyte Antigen - DR isotype (HLADR), HLA-DRA (gene 3122); experiment: BSK_3C_HLADR: BioMAP Diversity Plus: 3C Assay for Human Leukocyte Antigen - DR isotype (HLADR) Biomarker Activity (AID 2283019); conditions: primary human endothelial cells (HUVEC); actives raise or lower the signal;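 for outcome: ELISA of cell-surface HLA-DR on HUVEC 24 h after dosing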
# Summary of the method: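 HUVEC, 3C stimulation, 24 h post-dose; HLA-DR by ELISA; bidirectional curve fit vs DMSO baseline; gain or loss of signal scored.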
# [15] = read-out: Interleukin-8 (IL8), CXCL8 (gene 3576); experiment: BSK_3C_IL8: BioMAP Diversity Plus: 3C Assay for Interleukin-8 (IL8) Biomarker Activity (AID 2283020); conditions: primary human endothelial cells (HUVEC); actives raise or lower the signal
# Summary of the method: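 HUVEC, 3C stimulation; 24 h compound exposure; IL-8 read by ELISA; gain or loss of signal fitted relative to DMSO control.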
# [16] = read-out: Monokine induced gamma interferon (MIG), CXCL9 (gene 4283); experiment: BSK_3C_MIG: BioMAP Diversity Plus: 3C Assay for Monokine induced gamma interferon (MIG) Biomarker Activity (AID 2283021); conditions: primary human endothelial cells (HUVEC); actives raise or lower the signal
# Summary of the method: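 HUVEC, 3C system; 24 h chemical exposure; MIG by ELISA; bidirectional fit vs DMSO baseline.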
# [17] = molecular target: human Vitamin D Receptor (VDR), VDR (gene 7421) (UniProt P11473); experiment: ATG_VDR_TRANS: Attagene TRANS-FACTORIAL HepG2 Assay for human Vitamin D Receptor (VDR) (AID 2283022; active = hit-call score of the fitted dose curve at least 0.9, where 1 is the maximum)
# Chain of human Vitamin D Receptor (VDR), VDR (gene 7421) (P11473 whole entry, looked up, the tested form may be a part): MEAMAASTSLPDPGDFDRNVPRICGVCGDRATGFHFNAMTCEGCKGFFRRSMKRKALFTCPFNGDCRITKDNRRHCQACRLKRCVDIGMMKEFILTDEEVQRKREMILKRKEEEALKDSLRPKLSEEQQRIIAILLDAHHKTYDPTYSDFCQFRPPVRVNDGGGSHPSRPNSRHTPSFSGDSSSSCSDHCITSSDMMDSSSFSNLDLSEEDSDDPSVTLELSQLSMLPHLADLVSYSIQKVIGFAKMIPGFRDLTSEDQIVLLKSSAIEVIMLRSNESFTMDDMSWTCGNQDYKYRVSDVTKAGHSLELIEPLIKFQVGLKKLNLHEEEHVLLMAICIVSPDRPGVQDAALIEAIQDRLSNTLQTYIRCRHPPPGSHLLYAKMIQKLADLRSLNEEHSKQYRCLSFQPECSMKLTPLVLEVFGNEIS
# Summary of the method: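 RT-PCR/capillary electrophoresis read-out of reporter mRNA induction in transiently transfected HepG2; 24 h dosing; chimeric NR-Gal4 (TRANS format); gain-of-signal fit against DMSO baseline.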
# [18] = molecular target: human Retinoic Acid Receptor beta (RARb), RARB (gene 5915) (UniProt P10826); experiment: ATG_RARb_TRANS: Attagene TRANS-FACTORIAL HepG2 Assay for human Retinoic Acid Receptor beta (AID 2283004; active = hit-call score of the fitted dose curve at least 0.9, where 1 is the maximum)
# Chain of human Retinoic Acid Receptor beta (RARb), RARB (gene 5915) (P10826 whole entry, looked up, the tested form may be a part): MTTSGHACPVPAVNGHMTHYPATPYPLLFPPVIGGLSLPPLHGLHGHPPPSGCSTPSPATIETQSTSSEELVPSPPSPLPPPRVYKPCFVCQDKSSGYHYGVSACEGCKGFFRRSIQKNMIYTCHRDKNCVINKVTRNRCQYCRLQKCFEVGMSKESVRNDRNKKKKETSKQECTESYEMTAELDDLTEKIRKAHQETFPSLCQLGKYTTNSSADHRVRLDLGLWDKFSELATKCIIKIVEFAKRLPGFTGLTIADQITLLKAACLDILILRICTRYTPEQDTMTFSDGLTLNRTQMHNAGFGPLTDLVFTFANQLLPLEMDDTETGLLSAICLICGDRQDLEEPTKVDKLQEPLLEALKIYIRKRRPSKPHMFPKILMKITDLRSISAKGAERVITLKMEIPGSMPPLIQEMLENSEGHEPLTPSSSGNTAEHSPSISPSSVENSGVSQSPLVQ
# Summary of the method: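 Readout is reporter mRNA induction: RNA reverse-transcribed, PCR-amplified, FAM-labelled, HpaI-cut and resolved by capillary electrophoresis. Transiently transfected HepG2 cells carrying exogenous NR–Gal4 chimeras were dosed for 24 h; activity fitted upward relative to DMSO.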
# [19] = molecular target: Retinoic acid receptor alpha (Homo sapiens) (UniProt P10276); experiment: ATG_RARa_TRANS: Attagene TRANS-FACTORIAL HepG2 Assay for human Retinoic Acid Receptor alpha (RARa) (AID 2283005; active = hit-call score of the fitted dose curve at least 0.9, where 1 is the maximum)
# Chain of Retinoic acid receptor alpha (Homo sapiens) (P10276 whole entry, looked up, the tested form may be a part): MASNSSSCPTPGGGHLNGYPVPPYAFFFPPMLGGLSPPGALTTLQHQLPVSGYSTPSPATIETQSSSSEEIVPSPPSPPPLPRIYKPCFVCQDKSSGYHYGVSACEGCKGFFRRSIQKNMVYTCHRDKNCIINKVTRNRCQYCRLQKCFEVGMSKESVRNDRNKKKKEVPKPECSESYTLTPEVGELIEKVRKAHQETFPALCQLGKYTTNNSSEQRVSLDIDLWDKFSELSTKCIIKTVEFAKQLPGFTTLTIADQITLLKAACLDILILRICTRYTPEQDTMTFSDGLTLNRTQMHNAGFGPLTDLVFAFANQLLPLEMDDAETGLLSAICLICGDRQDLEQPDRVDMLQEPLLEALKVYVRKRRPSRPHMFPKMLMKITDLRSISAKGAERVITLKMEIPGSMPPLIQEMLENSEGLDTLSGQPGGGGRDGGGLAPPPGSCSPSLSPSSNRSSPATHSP
# Summary of the method: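 HepG2 transiently transfected with multiplex GAL4-UAS reporter units including a human RARa–GAL4 chimera; 24 h compound exposure. Reporter mRNA quantified by RT-PCR, 6-FAM labeling and capillary electrophoresis; gain of signal versus DMSO.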
# [20] = molecular target: Retinoic acid receptor RXR-alpha (Homo sapiens) (UniProt P19793); experiment: ATG_RXRa_TRANS: Attagene TRANS-FACTORIAL HepG2 Assay for human Retinoid X Receptor alpha (RXRa) (AID 2283012; active = hit-call score of the fitted dose curve at least 0.9, where 1 is the maximum)
# Chain of Retinoic acid receptor RXR-alpha (Homo sapiens) (P19793 whole entry, looked up, the tested form may be a part): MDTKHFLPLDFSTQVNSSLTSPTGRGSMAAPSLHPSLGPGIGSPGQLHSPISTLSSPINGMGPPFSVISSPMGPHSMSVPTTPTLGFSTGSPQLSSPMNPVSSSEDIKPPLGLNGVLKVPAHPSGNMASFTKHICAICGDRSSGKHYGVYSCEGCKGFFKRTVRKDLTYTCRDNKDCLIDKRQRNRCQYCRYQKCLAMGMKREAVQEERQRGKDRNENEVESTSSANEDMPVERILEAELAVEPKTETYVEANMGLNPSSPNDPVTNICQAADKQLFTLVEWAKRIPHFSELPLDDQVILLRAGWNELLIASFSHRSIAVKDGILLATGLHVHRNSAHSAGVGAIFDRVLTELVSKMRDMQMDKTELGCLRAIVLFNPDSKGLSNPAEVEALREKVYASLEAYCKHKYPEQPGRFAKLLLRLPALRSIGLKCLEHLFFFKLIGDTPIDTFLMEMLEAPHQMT
# Summary of the method: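 Read-out: fluorescent reporter-transcript fragments quantified by capillary electrophoresis after RT-PCR. Transiently transfected HepG2 cells carrying GAL4-UAS reporters and NR-GAL4 chimeras were exposed to chemical for 24 h; activity scored as increase over DMSO.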
# Chain of E-selectin (Homo sapiens) (P16581 whole entry, looked up): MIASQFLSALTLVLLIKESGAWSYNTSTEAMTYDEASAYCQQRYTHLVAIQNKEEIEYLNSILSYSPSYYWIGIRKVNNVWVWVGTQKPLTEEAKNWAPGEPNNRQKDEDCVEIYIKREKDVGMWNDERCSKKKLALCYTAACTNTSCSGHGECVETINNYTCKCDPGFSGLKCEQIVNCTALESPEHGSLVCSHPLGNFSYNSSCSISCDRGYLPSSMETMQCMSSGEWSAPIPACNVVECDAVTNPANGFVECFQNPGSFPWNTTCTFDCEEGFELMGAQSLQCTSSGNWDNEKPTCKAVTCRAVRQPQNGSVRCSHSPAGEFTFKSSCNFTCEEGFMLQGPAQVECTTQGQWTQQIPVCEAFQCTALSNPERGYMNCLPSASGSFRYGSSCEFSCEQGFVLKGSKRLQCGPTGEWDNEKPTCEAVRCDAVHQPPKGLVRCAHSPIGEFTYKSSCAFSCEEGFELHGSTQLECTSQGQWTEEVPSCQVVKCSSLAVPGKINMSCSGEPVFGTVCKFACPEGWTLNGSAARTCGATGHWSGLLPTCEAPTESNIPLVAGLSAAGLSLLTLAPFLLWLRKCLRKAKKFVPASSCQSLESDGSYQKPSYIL
smiles,measurement,setting,value
CC(C)(O)c1coc(S(=O)(=O)NC(=O)Nc2c3c(cc4c2CCC4)CCC3)c1,outcome,[1],inactive
same,outcome,[2],inactive
same,AC50,[3],44.9 µM (active)
same,AC50,[4],19300 nM (active)
same,outcome,[5],inactive
same,outcome,[6],inactive
same,outcome,[7],inactive
same,outcome,[8],inactive
same,outcome,[9],inactive
same,outcome,[10],inactive
same,outcome,[11],inactive
same,outcome,[12],inactive
same,outcome,[13],inactive
same,outcome,[14],inactive
same,outcome,[15],inactive
same,outcome,[16],inactive
same,outcome,[17],inactive
CNS(=O)(=O)c1cc(C(=O)N2CCC(CCN3C4CCC3CC(n3c(C)nc5ccccc53)C4)(c3cccc(F)c3)CC2)c(Cl)cc1F (centres undefined),outcome,[1],inactive
same,outcome,[18],inactive
same,AC50,[2],15.4 µM (active)
same,AC50,[4],779 nM (active)
same,outcome,[5],inactive
same,outcome,[7],inactive
same,outcome,[8],inactive
same,outcome,[9],inactive
same,outcome,[10],inactive
same,outcome,[11],inactive
same,AC50,[14],28.9 µM (active)
same,AC50,[15],29.4 µM (active)
same,outcome,[16],inactive
CCOCCO,outcome,[1],inactive
same,outcome,[18],inactive
same,outcome,[2],inactive
same,outcome,[10],inactive
same,outcome,[11],inactive
same,outcome,[13],inactive
same,outcome,[14],inactive
same,outcome,[15],inactive
same,outcome,[16],inactive
C[C@](N)(Cc1ccc(O)c(O)c1)C(=O)O,outcome,[1],inactive
same,outcome,[18],inactive
same,outcome,[2],inactive
same,outcome,[8],inactive
same,outcome,[9],inactive
same,outcome,[10],inactive
same,outcome,[11],inactive
same,outcome,[13],inactive
same,outcome,[14],inactive
same,outcome,[15],inactive
same,outcome,[16],inactive
same,outcome,[17],inactive
NC(=O)NO,outcome,[1],inactive
same,outcome,[19],inactive
same,outcome,[2],inactive
same,outcome,[4],inactive
same,outcome,[6],inactive
same,outcome,[7],inactive
same,outcome,[10],inactive
same,outcome,[11],inactive
same,outcome,[13],inactive
same,outcome,[14],inactive
same,outcome,[15],inactive
same,outcome,[16],inactive
same,outcome,[17],inactive
COc1ccc(-n2nc(C(F)F)cc2-c2ccc(S(C)=O)cc2)cc1 (centres undefined),outcome,[1],inactive
same,outcome,[2],inactive
same,outcome,[3],inactive
same,outcome,[4],inactive
same,outcome,[5],inactive
same,outcome,[20],inactive
same,outcome,[8],inactive
same,outcome,[10],inactive
same,outcome,[11],inactive
same,outcome,[12],inactive
same,outcome,[14],inactive
same,outcome,[15],inactive
same,outcome,[16],inactive
same,outcome,[17],inactive
Cc1[nH]cnc1C[C@H]1CCc2c(C)c3ccccc3n2C1=O,outcome,[1],inactive
same,outcome,[19],inactive
same,AC50,[2],26.1 µM (active)
same,outcome,[4],inactive
same,outcome,[5],inactive
same,outcome,[20],inactive
same,outcome,[8],inactive
same,outcome,[9],inactive
same,outcome,[10],inactive
same,outcome,[11],inactive
same,AC50,[12],27.5 µM (active)
same,AC50,[13],22.9 µM (active)
same,AC50,[14],29.4 µM (active)
same,AC50,[15],22.4 µM (active)
same,outcome,[16],inactive
same,outcome,[17],inactive
CC(C)c1cccc(C(C)C)c1N1C(=O)c2ccc(O)cc2C1=O,outcome,[1],inactive
same,outcome,[19],inactive
same,AC50,[2],3.32 µM (active)
same,outcome,[3],inactive
same,AC50,[4],242 nM (active)
same,outcome,[5],inactive
same,outcome,[20],inactive
same,outcome,[8],inactive
same,AC50,[10],36.5 µM (active)
same,AC50,[11],20 µM (active)
same,outcome,[12],inactive
same,AC50,[14],8.36 µM (active)
same,AC50,[15],4.86 µM (active)
same,outcome,[16],inactive
same,outcome,[17],inactive
